Records with an inconclusive call do not appear. Activity calls are given as the source filed them. Calls follow the shape of the dose curve; as a rule, active = well fitted inhibition curve with a large enough effect; inconclusive = small, poorly fitted or top-dose-only effect; inactive = flat fitted curve, though single readings scatter.
Each compound was assayed on CRL-7250 (assay: qHTS assay to identify novel small-molecules to repurpose for Merkel cell carcinoma treatment (AID 1296009; also: nearly all actives have a fitted effect of over 60% in size)). Settings: MCC and control cell lines, CellTiter-Glo viability, 72 h; series mostly up to 92 µM; activity change, negative = cytotoxicity: at the top concentration.
In short: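 qHTS format: cells treated with library compounds in DMSO across 8 (NPC) or 11 (MIPE) concentrations. Readout after 72 hr at 37 degree celsius was CellTiter-Glo luminescence.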

Row | Compound | outcome
1 | COc1ccccc1CN[C@H]1CCCN[C@H]1c1ccccc1 | inactive
2 | CC1=C(CC(=O)O)c2cc(F)ccc2C1=Cc1ccc(S(C)(=O)=O)cc1 | inactive
3 | C=C1CC/C=C(/CO)C(=O)C[C@@H]2[C@@H]1CC2(C)C | inactive

From PubChem BioAssay (NCATS)
